Molecules are shown by their SMILES. Results filed as inconclusive are left out. Calls of active or inactive are those of the source. Calls come from the whole dose curve; as a rule, active = well fitted activation curve with a large enough effect in the repeat runs; inconclusive = weak or mixed curves; inactive = flat fitted curve, though single readings scatter.
% is set by controls: 0 for no effect and ±100 for the full control effect.

The assay is described as follows: Caspase-3/7 induction in HepG2 cells by small molecules, qHTS assay (AID 1346978). Note: nearly all actives have a fitted effect of over 15% in size. To be noted: HepG2 caspase-3/7 activation, Caspase-Glo luminescence, 17 h; series mostly up to 92.4 µM; caspase activation: at the top concentration. The text has this:
National Center for Advancing Translational Sciences [NCATS] NIH Chemical Genomics Center [NCGC] U.S. Environmental Protection Agency [EPA] National Institutes of Environmental Health Sciences [NIEHS] National Toxicology Program [NTP] Assay overview: Apoptosis is a process of programmed cell death and plays a central role in the development of multicellular organisms. It is a highly regulated process and induces cell death by activating caspases, which are the members of cysteine aspartic acid-specific protease (caspase) family. Caspases involved in apoptosis are classified by their mechanism of action as initiator caspases (caspase-2, -8, -9 and -10) and executioner caspases (caspase-3, -6, and -7). Inhibition of apoptosis results in number of cancers, autoimmune diseases, inflammatory diseases and viral infection. To identify small molecule compounds that induce apoptosis, a homogeneous, luminescent Caspase-Glo 3/7 assay was used. Wild type HepG2 cells were used to screen Tox21 libraries for identifying caspase-3/7 activity inducers.
Assay Protocol Summary: HepG2 cells were dispensed at 2,000 per well in 5uL of culture medium into white solid bottom 1536-well plates (Corning Life Sciences, Corning, NY) using a Multidrop Combi (Thermo Scientific, Waltham, MA) dispenser. The assay plates were incubated at 37 C and 5% CO2 for 5hr, and then 23nL of compounds dissolved in DMSO and positive control were transferred using a Pintool station (Wako, San Diego, CA). The assay plates were incubated at 37C and 5% CO2 for 17hr. For caspase-3/7 activity read, 4uL of Caspase-Glo 3/7 reagent (Promega Corporation, Madison, WI) was added to each well of the assay plates using Flying Reagent Dispenser (FRD, Aurora Discovery, San Diego, CA) and incubated the assay plates at room temperature for 30min. The luminescence signal was quantified using a ViewLux plate reader (Perkin Elmer, Shelton, CT).
As for `CC(=O)c1ccccc1[N+](=O)[O-]`, the “caspase activation” value was -2.1% (inactive). `c1coc(CNc2ncnc3nc[nH]c23)c1`: the “caspase activation” value was -3.42% (inactive). Take `CC(=O)Oc1cccc(C)c1`: the “caspase activation” value was 0.908% [at 42.5 µM] (inactive).

As for `CC(=O)OCC(=O)[C@@]1(O)[C@H](C)C[C@H]2[C@@H]3CCC4=CC(=O)C=C[C@]4(C)[C@@]3(F)[C@@H](O)C[C@@]21C`, the “caspase activation” value is -0.479% [at 42.5 µM] (inactive). As for `[O-][n+]1cccc(CO)c1`, the “caspase activation” value is 0.419% [at 42.5 µM] (inactive).

Turning to `O=S(=O)(O)c1cccc2ccccc12`, the “caspase activation” value is 0.815% (inactive). Regarding `CCCCCCCC1CCCC1=O` (stereo not given), the “caspase activation” value was -2.37% (inactive). In the case of `Clc1cc(Cl)cc(Cl)c1` it was -1.41% (inactive); in that of `Cc1cc(C)c(N=Nc2c(O)c(S(=O)(=O)O)cc3cc(S(=O)(=O)O)ccc23)cc1C`, -0.299% [at 8.39 µM] (inactive). Regarding `CN(C)CCCCCCN(C)C`, the “caspase activation” value was 0.0248% (inactive). Regarding `CO[C@@]1(NC(=O)C(C(=O)O)c2ccc(O)cc2)C(=O)N2C(C(=O)O)=C(CSc3nnnn3C)CO[C@@H]21` (stereo not given in full), the “caspase activation” value was -0.176% [at 42.5 µM] (inactive). As for `O=C(c1ccccc1)C1(O)CCCCC1`, the “caspase activation” value was -2.01% (inactive). Under `C[N+]1(C)CCCC(OC(=O)C(O)(c2ccccc2)c2ccccc2)C1` (stereo not given) stands 0.926% [at 42.5 µM] (inactive); under `CCCCCCCCCCCCSC`, -1.27% (inactive); under `CCCCCCC1CCC(=O)O1` (stereo not given), -2.7% (inactive). As for `CC(C)C1CCC(O)CC1` (stereo not given), the “caspase activation” value was 1.37% (inactive). Under `NC(=O)N1c2ccccc2CC(=O)c2ccccc21` stands -1.71% [at 42.5 µM] (inactive).

As for `COc1c(N2CCNC(C)C2)c(F)cc2c(=O)c(C(=O)O)cn(C3CC3)c12` (stereo not given), the “caspase activation” value was -1.86% [at 42.5 µM] (inactive). For `C=CCCC(=O)O`, the “caspase activation” value was -1.34% (inactive). On to `CC(C)NNC(=O)c1ccncc1`, for which the “caspase activation” value was 0.729% [at 42.5 µM] (inactive). Under `C[C@@H]1C[C@H]2[C@@H]3C[C@H](F)C4=CC(=O)C(Cl)=C[C@]4(C)[C@@]3(F)[C@@H](O)C[C@]2(C)[C@@]1(O)C(=O)CO` stands -1.99% [at 42.5 µM] (inactive); under `CNCC(O)c1ccc(O)c(O)c1` (stereo not given), 0.0478% [at 42.5 µM] (inactive); under `CCCn1cc[n+](C)c1C`, -1.75% (inactive). With `C[N+]12CCC(CC1)C(OC(=O)C(O)(c1ccccc1)c1ccccc1)C2` (stereo not given), the “caspase activation” value was 3.42% [at 42.5 µM] (inactive). In the case of `CNC(=O)Nc1ccc(Cl)c(Cl)c1` it was -2.4% (inactive). Take `CC(C#N)(CCC(=O)O)N=NC(C)(C#N)CCC(=O)O` (stereo not given): the “caspase activation” value was 0.442% (inactive). For the compound `Cc1ccc(C(=O)Nc2ccc(S(=O)(=O)O)c3cc(S(=O)(=O)O)cc(S(=O)(=O)O)c23)cc1NC(=O)c1cccc(NC(=O)Nc2cccc(C(=O)Nc3cc(C(=O)Nc4ccc(S(=O)(=O)O)c5cc(S(=O)(=O)O)cc(S(=O)(=O)O)c45)ccc3C)c2)c1`, the “caspase activation” value was -3.77% [at 42.5 µM] (inactive). `O=[N+]([O-])c1ccc(/C=N\O)o1`: the “caspase activation” value is 0.96% [at 42.5 µM] (inactive). As for `CN1C(C)(C)CC(O)CC1(C)C`, the “caspase activation” value was 0.358% (inactive). With `CCCCN1C=CN(C)C1`, the caspase activation was 1.6% [at 19 µM] (inactive). In the case of `Nc1ccn([C@@H]2O[C@H](CO)[C@@H](O)[C@@H]2O)c(=O)n1`, the “caspase activation” value is -3.07% (inactive).

Take `C=C(C)C(=O)OCC(O)CO` (stereo not given): the “caspase activation” value is -1.13% [at 42.5 µM] (inactive). For the compound `Cc1ccc(-c2ncc(Cl)cc2-c2ccc(S(C)(=O)=O)cc2)cn1`, the “caspase activation” value is -0.359% [at 42.5 µM] (inactive). As to `CCCCCCCCN1CCCC1=O`, the “caspase activation” value was -0.0331% (inactive). Regarding `O=[N+]([O-])c1cncn1CCN1CCOCC1`, the “caspase activation” value is -0.709% [at 42.5 µM] (inactive). As for `CCCCCCCCCC[N+](C)(C)[O-]`, the “caspase activation” value was 1.1% (inactive).

Regarding `C[C@H]1[C@H](NC(=O)/C(=N/OC(C)(C)C(=O)O)c2csc(N)n2)C(=O)N1S(=O)(=O)O` (stereo in doubt), the “caspase activation” value is -1.4% [at 42.5 µM] (inactive). As for `CCOC(=O)OC(C)OC1=C(C(=O)Nc2ccccn2)N(C)S(=O)(=O)c2ccccc21` (stereo not given), the “caspase activation” value was 2% [at 42.5 µM] (inactive). In the case of `O=C(c1ccccc1O)c1ccccc1O`, the “caspase activation” value was 6.33% (inactive). For `C1CCC2(CCCCO2)OC1`, the “caspase activation” value is 0.0628% (inactive).

These data come from PubChem BioAssay (Tox21).
